Test results from ChEMBL document CHEMBL3988442, “University of Dundee, Small-Polar-MMV Screening Library” (2021).
Hit rate of the full screen: of about 48,000 compounds, about 13,000 (27%) showed an effect of 50% or more. The list shows a part of the results.

tested on: Wolbachia pipientis; assay: Anti-Wolbachia Cell-Based Screen; assay type: functional; set-up: scale not given: in the data most compounds retested in dose-response had high values; settings: 5 µM

Compound	Percent Effect
COC(=O)c1oc(CNC(C)(C)CO)cc1C	5.82%
Cn1cc(CN2CCC[C@]3(C[C@@H](Oc4ncccc4F)CO3)C2)cn1.O=C(O)C(F)(F)F.O=C(O)C(F)(F)F	104.4%
Cc1ccc2oc(N3CCN(CC(=O)NC(C)C)CC3)nc2c1	0.7244%
NC(=O)CN1CCCN(C(=O)c2ccn(-c3cccc(F)c3)n2)CC1	-12.78%
CCOCC(=O)N(C)Cc1nc(C(F)(F)F)cs1	102.1%
Cc1nn(C)c(N(C)C)c1CNCc1ccc(Cn2cccn2)cc1	10.8%
Fc1ccc(OCc2noc(CN3CCc4cncnc4C3)n2)cc1	-13.93%
CN(CC(=O)N1CC(C)(C)[C@](O)(C2CC2)C1)Cc1ccncc1	-13.6%
Cc1cc(N(C)CCn2ccnc2C)n2nccc2n1	3.132%
COCCN(C)C[C@@H]1CN(Cc2ccnc3ccccc23)C[C@@H]1CO	90.52%
CCN(CC)C(CNS(=O)(=O)NCc1ccccc1)c1ccco1 (configuration not stated)	-8.171%
Cc1cnn(C2CCCN(C(=O)Cn3ccc(=O)n(C)c3=O)C2)c1 (configuration not stated)	-20.71%
CC(NCCN1CCC(N(C)C)CC1)c1ccc(F)cc1N(C)C (configuration not stated)	-1.854%
CCc1csc(CNC(=O)C(CC)n2cccn2)n1 (configuration not stated)	-1.307%
CN(C)C(=O)CNC(=O)c1cc(Br)c2c(c1)OCCO2	-3.612%
Cc1ccc2c(c1)N(C(=O)c1cc[nH]c(=O)c1)CC(C)O2 (configuration not stated)	102.6%
Cn1cc(NC(=O)N2CCC(c3ccccc3)CC2)ccc1=O	-11.38%
CN1CCOC[C@H]1c1nc(-c2ccncc2)c[nH]1	-4.576%
CC1=N[C@@]2(CC[C@@H]3CN(C(=O)NCC(C)C)C[C@@H]32)C(=O)N1C	7.686%
CNc1cc(C2CCCN2C(=O)CCc2cnn(C)c2C)ccn1 (configuration not stated)	114.3%
NC(=O)C1CCN(CCc2ccc(NCc3cccnc3)cc2)CC1	-10.11%
Cc1cnn(C2CCCN(C(=O)C3=NN(C)C(=O)CC3)C2)c1 (configuration not stated)	5.956%
COCCN1CCC(NCc2c(C(C)C)nn(C)c2N(C)C)CC1	-4.673%
CN(C)CC(=O)N1CCOCC(Cc2ccccn2)C1 (configuration not stated)	100.7%
O=c1[nH]c(N2CCCCC2)nc2c1CCN(Cc1cccnc1)C2	95.47%
Cc1nc(COC[C@@H]2CCC[C@@]23CNCCO3)cs1.Cl.Cl	-7.746%

Compound	Percent Effect
O=C(O)C(F)(F)F.O=c1ccc2c([nH]1)CCC(NCc1ccc3c(c1)OCO3)C2 (configuration not stated)	106.8%
Cc1ccc(CNC(=O)Nc2nccs2)cn1	93.38%
CSc1nnc(C2CCN(C(=O)N3CCOCC3)CC2)n1C(C)C	91.83%
CC(C)n1ccnc1C1CCN(C(=O)c2ccccc2N(C)C)CC1	-47.93%
CCCN1CCC(c2nc3ccc(NCc4cccnc4)cn3n2)CC1.O=C(O)C(F)(F)F.O=C(O)C(F)(F)F.O=C(O)C(F)(F)F	-17.81%
COc1cccc(N2CC3(CCN(c4ccncn4)C3)CC2=O)c1 (configuration not stated)	-12.13%
c1ccc(-c2nc3c(c(NCCCn4cncn4)n2)CCNCC3)nc1	-4.021%
COC(=O)CCC(=O)N1CCc2[nH]nc(-c3ccc4c(c3)OCO4)c2C1	6.027%
O=C(Cn1cc(I)cn1)N1CCCC1	17.91%
Cc1cc(C)cc(CN2CCN(Cc3cc(C#N)n(C)c3)CC2=O)c1	-7.638%
CN(C)CC1CSCCCN1C(=O)c1ccc(-n2cccc2)cc1 (configuration not stated)	106.7%
CN(Cc1ccsc1)C(=O)CNC(=O)N1CCc2ccccc2C1	90.63%
CC[C@@H](c1ccccc1)n1c(CCN)n[nH]c1=O	91.36%
Fc1ccc(OCc2nnc([C@H]3CCN(Cc4cccnc4)C3)o2)cc1	16.65%
CCN(Cc1cccs1)S(=O)(=O)N(C)C(C)C	15.86%
O=C(COCC(F)(F)F)NC1CCCc2cc(OC(F)F)ccc21 (configuration not stated)	-1.083%
O=S(=O)(N1CCC(n2cccc2)CC1)N1CCCC1c1ccco1 (configuration not stated)	-32.64%
Cc1cc(C)n(C2CCCN(C(=O)CN(C)c3cnccn3)C2)n1 (configuration not stated)	-4.644%
O=C(Cn1nc2ccccc2n1)N1CCCC(O)(CO)C1 (configuration not stated)	-10.36%
Cc1cnc(N)nc1N1CCN(CCCO)CC1	-5.518%
Cc1nn(C)c2nc(N3CCNC(=O)C3Cc3ccccc3)sc12 (configuration not stated)	4.207%
O=C(Nc1ccccc1)NC1CCN(C2CCOC2)CC1 (configuration not stated)	-12.98%
CCN1CCCN(c2ccc(-n3ccc(C)n3)nn2)CC1	-3.628%
CN1CCN(C2CCN(Cc3noc(-c4ccccc4)n3)CC2)C1=O	-0.9175%
Cc1noc2ncc(C(=O)NCC3CCOC3)cc12 (configuration not stated)	-15.76%
CCCS(=O)(=O)N1C[C@H]2C[C@H](C(=O)N(C)C)[C@@H](C1)O2	1.854%

Compound	Percent Effect
CC(C)(C)OC(=O)NCC1CCN(C(=O)c2ccccc2O)C1 (configuration not stated)	-1.633%
COc1cc(C(C)NCc2ncccc2C)ccc1SC(F)F (configuration not stated)	-24.97%
CCN(CC)C(=O)CN(C)C1CCc2ccccc21 (configuration not stated)	-5.842%
COc1ccc(CC(=O)N2CC[C@H](CO)[C@H](O)C2)c(OC)c1	2.348%
CC(=O)Nc1nc(C(=O)N2CCCC(c3cc(C)[nH]n3)C2)cs1 (configuration not stated)	-0.9316%
O=C(c1cc(Cl)c2c(c1)OCO2)N1CCN(c2ccccn2)CC1	-15.08%
NC(=O)C1CCN(C(=O)NCc2ccccc2Cn2cncn2)CC1	-13.11%
Cc1noc(CN2CCOC(CN(C)C)C2)n1 (configuration not stated)	4.204%
Cc1noc(C)c1CN(C)C(=O)CCOc1ccc(Cl)cc1	13.27%
CC(C)CNC(=O)CNC(=O)NC(C)COc1ccccc1F (configuration not stated)	103.7%
CC(c1ccco1)N(C)Cc1nc2c(cnn2C)c(=O)[nH]1 (configuration not stated)	2.011%
Cc1ncnc2c1CCN(Cc1ccccn1)CC2.O=C(O)C(F)(F)F.O=C(O)C(F)(F)F	-3.635%
O[C@@H]1CN(Cc2ccncc2)C[C@H]1Oc1ccccc1	125.9%
Cc1ccc2c(C)c(C(=O)NCc3csc(N)n3)oc2c1	24.68%
CC(=O)c1ccc(C(=O)N2C[C@@H]3CC[C@H](C2)N(CC2CCC2)C3)s1	-8.325%
C1CCc2nnc(CNc3nc(C4CC4)nc4c3CCNCC4)n2CC1	99.26%
O=C(CCc1cccs1)N1CCCCC1Cn1cccn1 (configuration not stated)	8.16%
CN(C)CCCNC(=O)c1cc(Cl)ccc1Cl	87.97%
CCCn1cc(C(=O)NC(CC(=O)O)c2ccccc2F)c(C)n1 (configuration not stated)	-6.071%
O[C@H]1[C@H](n2cc(-c3cncnc3)nn2)c2ccccc2C12CCNCC2	-31.96%
COCCN(Cc1ccoc1)C(=O)c1c(F)cccc1F	126.9%
COc1cc(C(=O)O)ccc1OCC(=O)NCCc1ccccc1	92.84%
CC(=O)N[C@@H]1CN(C(=O)c2csc(C(C)C)n2)C[C@H]1C(C)C	-24.56%
FC(F)(F)c1cccc(C2(CNCc3cc[nH]c3)CCOCC2)c1	2.692%
Cc1nc(CN2CCC(NS(C)(=O)=O)CC2)co1	-13.72%
O=C(Cc1cnn(-c2ccccc2)n1)NC(C1CC1)C1CC1	-0.6445%

Compound	Percent Effect
Cc1cc(C)nc(Nc2cccc(C3CCCN(C)C3)n2)n1.O=CO (configuration not stated)	-4.261%
CC(c1nc(C2CC2)no1)N1CCN(Cc2ccsc2)CC1 (configuration not stated)	3.758%
Cc1cc(CC(=O)NC2CCCN(c3ccccc3Cl)C2=O)n[nH]1 (configuration not stated)	103.5%
CC(C)[C@@H]1CN(C(=O)NCCc2ccccc2)C[C@H]1NS(=O)(=O)N(C)C	-13.11%
N#Cc1cccc(NS(=O)(=O)c2ccc(C(=O)O)cc2F)c1	100.6%
O=C(N[C@@H]1CC[C@@H](N2CCCC2)[C@@H]1O)c1cc2ccccc2[nH]1	132.3%
Cc1cnc(CN(C)C2CCN(CCn3cc(C#N)cn3)C2)o1 (configuration not stated)	2.575%
COc1cccc(-c2nc(CNC(C)Cn3cccn3)cs2)c1 (configuration not stated)	12.67%
CCc1nsc(N2CCN(C(=O)c3ccnc(N(C)C)c3)CC2)n1	-3.339%
CCOc1ccccc1-c1noc(CN2CCCC(O)C2)n1 (configuration not stated)	-2.765%
CC(=O)N1CCCC(C(=O)NCCc2nc(Cc3ccccc3)no2)C1 (configuration not stated)	-1.107%
CCc1cc(NC(=O)C2CCCN(C(=O)c3ccncc3)C2)[nH]n1 (configuration not stated)	100.1%
O=C(c1cc2cccc(F)c2[nH]1)N1C[C@@H](O)[C@H](N2CCOCC2)C1	110.4%
CC(c1ccco1)N(C(=O)CNc1ccc(C#N)cc1)C1CC1 (configuration not stated)	-9.874%
Cn1cnnc1C1CCN(C(=O)c2cc(-c3ccccc3)on2)CC1	84.11%
O=C(O)C(F)(F)F.O=C(O)C(F)(F)F.O=C1CCC2(CCCN(Cc3nccs3)C2)N1CC1CC1 (configuration not stated)	-83.2%
COc1ccc(OCc2nc3cc4c(cc3c(=O)o2)OCCCO4)cc1	-25.33%
CC(C)CCN1CCCC(Cn2cc(CCO)nn2)C1 (configuration not stated)	-4.048%
Cc1n[nH]c(CN2CCN(c3ncnc4scc(C)c34)CC2)c1Cl	-1.697%
O=C(NC1CCCCNC1=O)c1cc2ccccc2[nH]c1=O (configuration not stated)	20.65%
CCc1nccn1CCCNc1nccc(-c2c(C)nn(C)c2C)n1	0.4363%
Cc1ncsc1CCN(C)C(=O)CN1CC2(CCCC2)CC1=O	-2.773%
COCCN(Cc1ccoc1)C(=O)CSc1ccc(F)cc1	117.6%
COc1cccc(C(=O)N2CCCC(c3cc(C)[nH]n3)C2)c1OC (configuration not stated)	3.009%
